Measured values taken from article PMC7862700, “An all-to-all approach to the identification of sequence-specific readers for epigenetic DNA modifications on cytosine”.

Key:
Test in all cases: DAPPL (digital affinity profiling via proximity ligation, sequencing); 10 mM Tris-HCl pH 7.5, 50 mM NaCl, 1 mM DTT, 4% glycerol, room temperature, 30 min; GST-TFs on glutathione beads, 16-mer random dsDNA library, 0.1% formaldehyde crosslink after washing; high values mean tight binding
FLI1 = target: T1, FLI1 (Homo sapiens, UniProt Q01543 1-452); conditions: protein: recombinant; tags: N-terminal GST; dsDNA, one strand shown
T1 sequence: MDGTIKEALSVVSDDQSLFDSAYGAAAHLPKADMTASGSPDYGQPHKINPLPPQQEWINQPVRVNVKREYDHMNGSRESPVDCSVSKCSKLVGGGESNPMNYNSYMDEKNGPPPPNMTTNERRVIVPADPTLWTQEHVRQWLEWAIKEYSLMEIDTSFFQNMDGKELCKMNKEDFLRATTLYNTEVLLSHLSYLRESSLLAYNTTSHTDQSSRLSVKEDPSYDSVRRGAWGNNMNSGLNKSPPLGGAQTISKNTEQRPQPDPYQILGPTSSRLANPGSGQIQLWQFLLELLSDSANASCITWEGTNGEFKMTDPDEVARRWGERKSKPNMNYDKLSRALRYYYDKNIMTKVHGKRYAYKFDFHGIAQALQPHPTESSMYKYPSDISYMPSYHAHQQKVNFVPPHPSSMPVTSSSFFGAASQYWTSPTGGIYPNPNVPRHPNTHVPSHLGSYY
In short: (§1)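 Pools were built from human transcription factors expressed in yeast as GST fusions, captured on glutathione beads and DNA-barcoded, along with a tag-only sample. Incubation with 200 nmole of a 16-mer random double-stranded DNA library lasted 30 min at room temperature in Tris/NaCl/DTT/glycerol buffer, and was followed by washing, 0.1% formaldehyde crosslinking, proximity ligation, PCR amplification and Illumina NextSeq500 sequencing. Binding signal is the quotient of each hexamer's read frequency for a factor and its frequency for the tag-only sample.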

ELK1 = target: T2, ELK1 (Homo sapiens, UniProt P19419 1-428); conditions: protein: recombinant; tags: N-terminal GST; dsDNA, one strand shown
T2 sequence: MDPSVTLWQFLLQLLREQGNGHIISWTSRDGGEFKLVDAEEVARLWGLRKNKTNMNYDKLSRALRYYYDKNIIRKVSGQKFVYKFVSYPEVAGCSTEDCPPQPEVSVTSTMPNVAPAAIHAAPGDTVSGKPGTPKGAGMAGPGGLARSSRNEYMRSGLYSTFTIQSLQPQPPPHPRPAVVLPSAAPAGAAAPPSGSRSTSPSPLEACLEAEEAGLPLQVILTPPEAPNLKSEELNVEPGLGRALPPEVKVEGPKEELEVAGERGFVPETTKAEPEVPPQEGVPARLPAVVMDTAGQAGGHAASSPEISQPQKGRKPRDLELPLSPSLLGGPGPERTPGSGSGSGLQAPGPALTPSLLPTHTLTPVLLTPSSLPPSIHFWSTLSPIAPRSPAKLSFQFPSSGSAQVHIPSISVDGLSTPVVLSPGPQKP
In short: as §1

GABPA = target: T3, GABPA (Homo sapiens, UniProt Q06546 1-454); conditions: protein: recombinant; tags: N-terminal GST; dsDNA, one strand shown
T3 sequence: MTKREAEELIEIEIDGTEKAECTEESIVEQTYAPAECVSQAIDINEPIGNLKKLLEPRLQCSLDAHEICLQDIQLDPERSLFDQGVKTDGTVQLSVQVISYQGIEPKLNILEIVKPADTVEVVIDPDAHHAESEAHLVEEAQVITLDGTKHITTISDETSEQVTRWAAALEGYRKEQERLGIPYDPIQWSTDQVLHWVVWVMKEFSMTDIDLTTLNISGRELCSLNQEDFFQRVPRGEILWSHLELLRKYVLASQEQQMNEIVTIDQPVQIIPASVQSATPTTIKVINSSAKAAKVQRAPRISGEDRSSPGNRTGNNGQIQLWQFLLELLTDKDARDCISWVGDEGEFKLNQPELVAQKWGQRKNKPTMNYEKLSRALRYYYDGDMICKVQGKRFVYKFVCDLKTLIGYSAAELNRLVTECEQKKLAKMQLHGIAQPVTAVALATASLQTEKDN
In short: as §1

ERG = target: T4, ERG (Homo sapiens, UniProt P11308 1-479); conditions: protein: recombinant; tags: N-terminal GST; dsDNA, one strand shown
T4 sequence: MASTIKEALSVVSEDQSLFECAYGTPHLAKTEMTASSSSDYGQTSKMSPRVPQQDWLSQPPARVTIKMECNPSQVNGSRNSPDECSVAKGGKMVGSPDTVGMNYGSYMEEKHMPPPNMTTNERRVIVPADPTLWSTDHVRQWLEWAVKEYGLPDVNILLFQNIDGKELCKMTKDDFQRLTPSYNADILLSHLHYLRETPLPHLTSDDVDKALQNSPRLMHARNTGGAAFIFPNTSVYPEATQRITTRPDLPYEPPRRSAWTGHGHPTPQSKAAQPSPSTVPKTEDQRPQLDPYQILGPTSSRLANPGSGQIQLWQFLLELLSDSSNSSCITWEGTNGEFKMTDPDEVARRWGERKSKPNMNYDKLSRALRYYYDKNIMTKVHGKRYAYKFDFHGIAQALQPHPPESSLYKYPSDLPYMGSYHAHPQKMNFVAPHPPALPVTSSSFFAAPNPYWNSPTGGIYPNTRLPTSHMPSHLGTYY
In short: as §1

ELF1 = ELF1 (Homo sapiens, UniProt P32519 1-619); conditions: protein: recombinant; tags: N-terminal GST; dsDNA, one strand shown
In short: as §1

EHF = target: T5, EHF (Homo sapiens, UniProt Q9NZC4 1-300); conditions: protein: recombinant; tags: N-terminal GST; dsDNA, one strand shown
T5 sequence: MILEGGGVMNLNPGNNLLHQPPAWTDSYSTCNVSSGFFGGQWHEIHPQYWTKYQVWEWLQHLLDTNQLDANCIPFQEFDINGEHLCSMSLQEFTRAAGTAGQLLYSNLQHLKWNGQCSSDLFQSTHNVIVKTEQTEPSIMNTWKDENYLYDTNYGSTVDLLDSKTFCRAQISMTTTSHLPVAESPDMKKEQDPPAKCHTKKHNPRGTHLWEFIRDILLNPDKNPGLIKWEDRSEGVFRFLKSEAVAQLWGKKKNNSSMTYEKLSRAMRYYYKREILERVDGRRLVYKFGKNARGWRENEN
In short: as §1

SPI1 = SPI1 (Homo sapiens, UniProt P17947 1-270); conditions: protein: recombinant; tags: N-terminal GST; dsDNA, one strand shown
In short: as §1

SPIB = SPIB (Homo sapiens, UniProt Q01892 1-262); conditions: protein: recombinant; tags: N-terminal GST; dsDNA, one strand shown
In short: as §1

ELK3 = target: T6, ELK3 (Homo sapiens, UniProt P41970 1-407); conditions: protein: recombinant; tags: N-terminal GST; dsDNA, one strand shown
T6 sequence: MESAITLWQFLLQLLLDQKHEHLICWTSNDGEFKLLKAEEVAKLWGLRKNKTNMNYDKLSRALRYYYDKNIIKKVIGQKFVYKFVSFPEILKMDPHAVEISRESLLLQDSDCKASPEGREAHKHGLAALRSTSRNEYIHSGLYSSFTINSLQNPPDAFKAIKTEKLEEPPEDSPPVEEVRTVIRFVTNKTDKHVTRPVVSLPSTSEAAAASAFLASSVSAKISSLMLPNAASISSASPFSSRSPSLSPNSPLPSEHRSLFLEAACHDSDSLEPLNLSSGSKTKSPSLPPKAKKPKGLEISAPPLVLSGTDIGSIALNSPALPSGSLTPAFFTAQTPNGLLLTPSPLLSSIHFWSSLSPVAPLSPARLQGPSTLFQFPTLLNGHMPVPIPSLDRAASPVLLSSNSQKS
In short: as §1

FEV = target: T7, FEV (Homo sapiens, UniProt Q99581 1-238); conditions: protein: recombinant; tags: N-terminal GST; dsDNA, one strand shown
T7 sequence: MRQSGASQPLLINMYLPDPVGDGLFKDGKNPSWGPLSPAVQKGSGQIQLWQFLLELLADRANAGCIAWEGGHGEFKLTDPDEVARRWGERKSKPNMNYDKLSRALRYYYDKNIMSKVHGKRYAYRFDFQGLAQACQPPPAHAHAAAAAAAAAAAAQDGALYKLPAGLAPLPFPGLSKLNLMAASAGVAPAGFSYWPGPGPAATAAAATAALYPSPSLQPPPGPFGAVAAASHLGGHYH
In short: as §1

ETV5 = ETV5 (Homo sapiens, UniProt P41161 1-510); conditions: protein: recombinant; tags: N-terminal GST; dsDNA, one strand shown
In short: as §1

HSF1 = HSF1 (Homo sapiens, UniProt Q00613 1-529); conditions: protein: recombinant; tags: N-terminal GST; chain copies: 3; dsDNA, one strand shown
In short: as §1

SPIC = target: T8, SPIC (Homo sapiens, UniProt Q8N5J4 1-248); conditions: protein: recombinant; tags: N-terminal GST; dsDNA, one strand shown
T8 sequence: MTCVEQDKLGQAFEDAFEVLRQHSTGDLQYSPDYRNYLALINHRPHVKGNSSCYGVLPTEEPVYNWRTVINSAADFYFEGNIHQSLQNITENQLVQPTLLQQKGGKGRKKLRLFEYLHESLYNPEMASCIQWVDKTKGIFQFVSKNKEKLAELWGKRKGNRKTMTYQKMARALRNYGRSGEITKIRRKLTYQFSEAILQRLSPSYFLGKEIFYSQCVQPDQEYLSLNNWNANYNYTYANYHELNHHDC
In short: as §1

ELF4 = ELF4 (Homo sapiens, UniProt Q99607 1-663); conditions: protein: recombinant; tags: N-terminal GST; dsDNA, one strand shown
In short: as §1

ELK4 = target: T9, ELK4 (Homo sapiens, UniProt P28324-2 1-405); conditions: protein: recombinant; tags: N-terminal GST; dsDNA, one strand shown
T9 sequence: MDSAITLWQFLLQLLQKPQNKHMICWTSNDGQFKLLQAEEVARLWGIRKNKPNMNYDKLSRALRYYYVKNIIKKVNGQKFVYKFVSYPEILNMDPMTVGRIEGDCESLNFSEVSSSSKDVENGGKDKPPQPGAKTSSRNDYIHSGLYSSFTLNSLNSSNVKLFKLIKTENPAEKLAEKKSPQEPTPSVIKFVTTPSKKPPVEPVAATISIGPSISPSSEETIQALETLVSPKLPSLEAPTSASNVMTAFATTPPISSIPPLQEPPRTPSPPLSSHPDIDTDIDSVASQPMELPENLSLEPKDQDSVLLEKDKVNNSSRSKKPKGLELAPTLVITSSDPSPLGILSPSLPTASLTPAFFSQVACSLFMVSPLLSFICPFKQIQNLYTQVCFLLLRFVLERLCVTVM
In short: as §1

ETV2 = target: T10, ETV2 (Homo sapiens, UniProt O00321 1-342); conditions: protein: recombinant; tags: N-terminal GST; dsDNA, one strand shown
T10 sequence: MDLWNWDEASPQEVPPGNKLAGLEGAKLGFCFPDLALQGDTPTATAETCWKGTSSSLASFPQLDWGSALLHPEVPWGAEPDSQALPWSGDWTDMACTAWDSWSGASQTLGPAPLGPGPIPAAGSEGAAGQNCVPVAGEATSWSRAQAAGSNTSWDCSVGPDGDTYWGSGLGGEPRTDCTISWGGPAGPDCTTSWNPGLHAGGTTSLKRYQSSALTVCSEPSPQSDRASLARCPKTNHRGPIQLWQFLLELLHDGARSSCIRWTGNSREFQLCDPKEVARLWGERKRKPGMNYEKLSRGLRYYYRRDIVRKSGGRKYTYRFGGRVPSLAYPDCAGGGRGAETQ
In short: as §1

ELF3 = target: T11, ELF3 (Homo sapiens, UniProt P78545 1-371); conditions: protein: recombinant; tags: N-terminal GST; dsDNA, one strand shown
T11 sequence: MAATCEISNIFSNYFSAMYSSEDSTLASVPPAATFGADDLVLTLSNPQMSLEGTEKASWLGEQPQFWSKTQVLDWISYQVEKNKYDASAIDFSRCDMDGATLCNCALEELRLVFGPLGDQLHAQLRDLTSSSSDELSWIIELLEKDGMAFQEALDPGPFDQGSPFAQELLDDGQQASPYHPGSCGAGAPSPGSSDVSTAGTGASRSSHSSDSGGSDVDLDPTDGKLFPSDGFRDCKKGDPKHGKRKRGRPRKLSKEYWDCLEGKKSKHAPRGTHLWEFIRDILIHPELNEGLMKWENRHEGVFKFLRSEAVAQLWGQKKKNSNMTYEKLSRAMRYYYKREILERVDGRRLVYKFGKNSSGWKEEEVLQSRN
In short: as §1

ETV1 = ETV1 (Homo sapiens, UniProt P50549 1-477); conditions: protein: recombinant; tags: N-terminal GST; dsDNA, one strand shown
In short: as §1

Sequence of ETV1 (P50549 whole entry): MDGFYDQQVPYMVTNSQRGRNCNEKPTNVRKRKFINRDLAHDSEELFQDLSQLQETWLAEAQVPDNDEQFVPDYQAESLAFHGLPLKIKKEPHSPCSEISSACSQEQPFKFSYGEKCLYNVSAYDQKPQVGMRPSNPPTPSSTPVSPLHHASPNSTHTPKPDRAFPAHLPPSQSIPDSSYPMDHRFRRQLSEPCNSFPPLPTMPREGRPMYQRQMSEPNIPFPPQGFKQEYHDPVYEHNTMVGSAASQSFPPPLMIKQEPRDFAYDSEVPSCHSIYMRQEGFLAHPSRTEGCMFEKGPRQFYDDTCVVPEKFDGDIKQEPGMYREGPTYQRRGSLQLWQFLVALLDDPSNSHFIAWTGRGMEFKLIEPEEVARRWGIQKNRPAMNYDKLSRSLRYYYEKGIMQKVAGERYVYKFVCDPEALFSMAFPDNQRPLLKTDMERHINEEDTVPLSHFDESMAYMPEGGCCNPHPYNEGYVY
Sequence of ELF4 (Q99607 whole entry): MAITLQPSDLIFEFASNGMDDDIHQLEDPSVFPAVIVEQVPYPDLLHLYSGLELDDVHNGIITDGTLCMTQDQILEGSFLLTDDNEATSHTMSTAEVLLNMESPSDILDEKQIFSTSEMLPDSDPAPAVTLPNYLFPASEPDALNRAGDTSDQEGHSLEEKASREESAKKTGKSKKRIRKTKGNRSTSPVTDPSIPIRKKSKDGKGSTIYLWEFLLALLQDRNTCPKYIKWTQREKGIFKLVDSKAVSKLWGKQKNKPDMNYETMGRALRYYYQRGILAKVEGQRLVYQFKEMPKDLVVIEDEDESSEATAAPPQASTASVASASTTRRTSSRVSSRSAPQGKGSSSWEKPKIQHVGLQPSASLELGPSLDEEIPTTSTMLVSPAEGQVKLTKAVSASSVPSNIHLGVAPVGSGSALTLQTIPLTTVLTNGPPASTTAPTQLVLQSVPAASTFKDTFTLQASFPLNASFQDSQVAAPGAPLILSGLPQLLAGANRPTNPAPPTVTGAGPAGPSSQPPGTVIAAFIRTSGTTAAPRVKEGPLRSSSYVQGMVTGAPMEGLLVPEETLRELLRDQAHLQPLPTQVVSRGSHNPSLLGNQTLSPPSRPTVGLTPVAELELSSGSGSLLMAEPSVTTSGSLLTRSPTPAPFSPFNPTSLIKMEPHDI
Sequence of ETV5 (P41161 whole entry): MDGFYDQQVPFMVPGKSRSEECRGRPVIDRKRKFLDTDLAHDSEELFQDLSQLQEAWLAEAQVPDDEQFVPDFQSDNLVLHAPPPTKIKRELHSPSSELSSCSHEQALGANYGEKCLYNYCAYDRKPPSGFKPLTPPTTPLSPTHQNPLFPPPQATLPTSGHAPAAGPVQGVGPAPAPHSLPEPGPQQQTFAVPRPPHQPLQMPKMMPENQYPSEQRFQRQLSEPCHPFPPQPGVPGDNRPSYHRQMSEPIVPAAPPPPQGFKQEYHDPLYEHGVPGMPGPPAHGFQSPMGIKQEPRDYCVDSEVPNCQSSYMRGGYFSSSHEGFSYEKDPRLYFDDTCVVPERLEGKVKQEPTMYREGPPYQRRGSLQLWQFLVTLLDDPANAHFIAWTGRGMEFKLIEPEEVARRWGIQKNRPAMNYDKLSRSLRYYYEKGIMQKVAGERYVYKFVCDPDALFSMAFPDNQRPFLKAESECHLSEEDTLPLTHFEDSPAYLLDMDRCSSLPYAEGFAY
Sequence of ELF1 (P32519 whole entry): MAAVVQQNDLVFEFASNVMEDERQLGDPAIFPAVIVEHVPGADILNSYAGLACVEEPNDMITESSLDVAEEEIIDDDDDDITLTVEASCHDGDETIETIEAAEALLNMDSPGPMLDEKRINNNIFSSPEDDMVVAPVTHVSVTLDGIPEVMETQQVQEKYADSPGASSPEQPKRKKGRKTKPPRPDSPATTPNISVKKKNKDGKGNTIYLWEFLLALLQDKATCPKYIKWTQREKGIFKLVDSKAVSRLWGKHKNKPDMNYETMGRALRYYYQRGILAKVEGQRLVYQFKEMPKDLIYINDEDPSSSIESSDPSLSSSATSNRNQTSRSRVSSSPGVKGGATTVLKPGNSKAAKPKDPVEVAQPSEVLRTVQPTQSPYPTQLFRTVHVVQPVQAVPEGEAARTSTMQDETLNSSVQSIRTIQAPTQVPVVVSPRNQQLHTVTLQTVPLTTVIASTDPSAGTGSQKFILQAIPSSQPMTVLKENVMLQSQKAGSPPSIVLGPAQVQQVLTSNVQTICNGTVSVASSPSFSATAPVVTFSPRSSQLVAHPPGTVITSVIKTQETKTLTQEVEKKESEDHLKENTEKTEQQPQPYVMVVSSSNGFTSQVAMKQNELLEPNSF
Sequence of SPIB (Q01892 whole entry): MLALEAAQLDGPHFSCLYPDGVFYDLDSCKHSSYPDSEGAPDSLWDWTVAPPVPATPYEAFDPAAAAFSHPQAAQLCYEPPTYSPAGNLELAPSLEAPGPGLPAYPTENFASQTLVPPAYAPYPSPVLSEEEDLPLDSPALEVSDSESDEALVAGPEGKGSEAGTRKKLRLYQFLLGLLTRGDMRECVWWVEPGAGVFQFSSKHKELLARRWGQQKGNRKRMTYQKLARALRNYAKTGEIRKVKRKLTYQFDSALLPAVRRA
Sequence of HSF1 (Q00613 whole entry): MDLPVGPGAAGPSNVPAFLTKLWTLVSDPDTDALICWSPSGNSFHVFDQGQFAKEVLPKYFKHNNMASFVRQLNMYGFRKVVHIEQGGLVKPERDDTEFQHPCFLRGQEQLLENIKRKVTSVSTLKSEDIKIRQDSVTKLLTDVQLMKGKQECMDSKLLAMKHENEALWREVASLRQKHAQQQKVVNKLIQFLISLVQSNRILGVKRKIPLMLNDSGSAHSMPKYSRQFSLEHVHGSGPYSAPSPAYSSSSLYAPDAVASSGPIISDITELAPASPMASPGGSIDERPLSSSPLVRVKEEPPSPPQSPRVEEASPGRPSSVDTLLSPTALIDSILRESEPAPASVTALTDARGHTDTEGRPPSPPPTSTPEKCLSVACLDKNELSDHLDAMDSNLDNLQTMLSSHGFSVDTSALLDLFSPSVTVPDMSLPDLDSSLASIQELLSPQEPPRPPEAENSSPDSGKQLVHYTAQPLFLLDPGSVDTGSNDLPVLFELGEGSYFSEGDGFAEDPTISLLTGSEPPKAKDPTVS

GCAAAA
binding signal (FLI1): 1.04 fold enrichment (6-mer frequency, TF over GST control) | binding signal (ELK1): 1.08 fold enrichment (6-mer frequency, TF over GST control) | binding signal (GABPA): 1.08 fold enrichment (6-mer frequency, TF over GST control) | binding signal (ERG): 1.05 fold enrichment (6-mer frequency, TF over GST control) | binding signal (ELF1): 1.09 fold enrichment (6-mer frequency, TF over GST control) | binding signal (EHF): 1.14 fold enrichment (6-mer frequency, TF over GST control) | binding signal (SPI1): 1.16 fold enrichment (6-mer frequency, TF over GST control) | binding signal (SPIB): 1.13 fold enrichment (6-mer frequency, TF over GST control) | binding signal (ELK3): 1.15 fold enrichment (6-mer frequency, TF over GST control) | binding signal (FEV): 1.08 fold enrichment (6-mer frequency, TF over GST control) | binding signal (ETV5): 1.07 fold enrichment (6-mer frequency, TF over GST control) | binding signal (HSF1): 1.01 fold enrichment (6-mer frequency, TF over GST control) | binding signal (SPIC): 1.06 fold enrichment (6-mer frequency, TF over GST control) | binding signal (ELF4): 1.13 fold enrichment (6-mer frequency, TF over GST control) | binding signal (ELK4): 1.16 fold enrichment (6-mer frequency, TF over GST control) | binding signal (ETV2): 1.14 fold enrichment (6-mer frequency, TF over GST control) | binding signal (ELF3): 1.2 fold enrichment (6-mer frequency, TF over GST control) | binding signal (ETV1): 1.14 fold enrichment (6-mer frequency, TF over GST control)
